The values that follow come from PubChem BioAssay (NCI).

About 83,000 compounds went through this panel and 20% of them were active in at least one assay; those are over-represented in the sample as a whole.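 Method: cells in 96-well plates; compound added at one concentration; 48 h incubation; percent growth measured; values under 10 scored active.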 Values without a mark were called inactive. Active and inactive are the calls of the source.

Holding throughout (assay): NCI-60 one-dose screen, 48 h (100 = growth as untreated, 0 = no growth, -100 = all killed)
Common to all, as to settings: 10 µM unless noted

The subject of assay [1] is HCT-15 colon.
Assay [2] has as its system HT29 colon.
Assay [3] deals with SNB-75 CNS.
Assay [4] has as its system SNB-19 CNS.
The subject of assay [5] is U251 CNS.
Assay [6] relates to PC-3 prostate.
Assay [7] relates to SK-MEL-5 melanoma.
Assay [8] has as its system UACC-62 melanoma.
For assay [9], the system named is LOX IMVI melanoma.
For assay [10], the system named is SK-MEL-28 melanoma.
For assay [11], the system named is SK-MEL-2 melanoma.
Assay [12] deals with EKVX NSCLC.
The subject of assay [13] is SN12C renal.
For assay [14], the system named is UO-31 renal.
For assay [15], the system named is TK-10 renal.
In assay [16] the test system is ACHN renal.
Assay [17] concerns A498 renal.
Assay [18] concerns MOLT-4 leukemia.
Assay [19] concerns SR leukemia.
For assay [20], the system named is CCRF-CEM leukemia.

As for `NS(=O)(=O)c1ccc(-n2nc(-c3ccccc3)ccc2=O)cc1`, the growth was 108% in assay [1]; 112% in [2]; 114% in assay [3]; 101% in assay [4]; 99.2% in assay [5]; 96.2% in [6]. Moreover, the growth in [7] was 109%; in [8], 89.6%; in assay [9], 104%; in assay [10], 104%; in assay [11] it was 101%; in assay [12], 118%. The growth in assay [13] is 97.7%; in assay [14] it was 91.9%; in assay [15] it was 132%; in assay [16] it was 108%; in assay [17], 102%; in [18], 96.4%. Moreover, the growth in [19] was 83.9%.

`O=CN1N=C(c2ccc3c(c2)OCO3)CC1c1cccc(Nc2ccnc3cc(C(F)(F)F)ccc23)c1` (configuration not stated): the growth in assay [1] is 70.9%; in assay [2], 73.4%; in [3], 89%; in assay [4], 89.8%; in [5], 88.7%; in [6] it was 56.8%. Further, the growth was 50.7% in [7]; 55.2% in assay [8]; 76% in assay [9]; 100% in assay [10]; 76.1% in assay [11]; 75.2% in assay [12]. Further, the growth in assay [13] is 88.9%; in assay [14] it was 63.7%; in assay [15], 76.9%; in [16], 85.8%; in assay [20] it was 66.5%; in assay [18], 53.4%. Besides, the growth in assay [19] is 29.9%.

Take `Cc1c(Cl)cccc1NC(=O)c1sc2nc3c(cc2c1N)COCC3`: the growth in assay [1] was 19.6%; in [2], 5.9% (active); in [3], 19.4%; in assay [4] it was 26.5%; in [5], 22.6%; in [6], 30.3%. Moreover, the growth was 23.9% in assay [7]; 31.1% in assay [8]; 35.5% in assay [9]; 58.6% in [10]; 29.4% in assay [11]; 60.3% in assay [12]. Besides, the growth in [13] is 44.1%; in assay [14] it was 49.2%; in [15], 57%; in assay [16] it was 44.2%; in assay [20], 21.1%; in assay [18], 27.5%. Further, the growth in [19] is 15.4%.

For `C=C(C)[C@@H]1CC[C@]2(C(=O)NCCCO)CC[C@]3(C)[C@H](CC[C@@H]4[C@@]5(C)CCCNC(C)(C)[C@@H]5CC[C@]43C)[C@@H]12`, the growth in [1] was 68.6%; in [2] it was 7.18% (active); in [3], 72.2%; in [4] it was 85.4%; in assay [5], 53.7%; in assay [6], 49.2%. Moreover, the growth in [7] was 13%; in [8], 83.8%; in assay [9], 78.7%; in assay [10] it was 51.3%; in [11], 94.1%; in assay [12], 77.5%. The growth in [13] was 70.9%; in assay [14] it was 56.1%; in assay [15], 91.2%; in assay [16], 89.5%; in assay [20], 60.4%; in [18] it was 30.5%. Further, the growth in assay [19] is -19.5% (active).

As for `COc1ccc(-c2cn(-c3ccc(Cl)cc3)c(=S)[nH]2)cc1OC`, the growth in assay [1] was 63.4%; in [2], 44.2%; in [3] it was 111%; in [4], 90.6%; in assay [5], 75%; in [6], 72.4%. Further, the growth in assay [7] was 41.7%; in assay [8] it was 72.5%; in [9], 0.188% (active); in assay [10] it was 92.4%; in [11], 46.9%; in assay [12] it was 74.7%. Besides, the growth in [13] is 74.3%; in assay [14] it was 85.4%; in [15], 72.8%; in assay [16], 67%; in assay [17], 94.4%; in assay [18], 77.8%. Moreover, the growth in assay [19] is 22.3%.

With `Nc1ccc(C(=O)Nc2cccc(C(=O)Nc3ccc4c(O)c(N=Nc5ccc(N=Nc6ccc(S(=O)(=O)O)cc6)cc5)c(S(=O)(=O)O)cc4c3)c2)cc1`, the growth in assay [1] is 102%; in assay [2], 97.6%; in assay [3], 85.7%; in [4], 107%; in [5], 107%; in assay [6] it was 98.2%. Besides, the growth is 107% in assay [7]; 98.6% in [8]; 94.7% in assay [9]; 99.7% in assay [10]; 97.5% in assay [11]; 105% in [12]. Further, the growth in [13] was 101%; in assay [14], 88.4%; in assay [15], 97.1%; in assay [16], 106%; in assay [17] it was 107%; in assay [18], 92.1%. The growth in assay [19] was 92.2%.

`O=C(Nc1ccccc1)NS(=O)(=O)c1c[nH]c(=S)[nH]c1=O`: the growth in assay [1] is 109%; in assay [2], 73.7%; in assay [3], 89.2%; in assay [4] it was 106%; in [5], 93.3%; in assay [6], 100%. For the same molecule, the growth in assay [7] is 104%; in [8] it was 99.5%; in assay [9] it was 92.4%; in [10], 116%; in assay [11], 91.5%; in [12], 99.6%. The growth in [13] is 103%; in assay [14] it was 89.3%; in assay [15] it was 97.6%; in assay [16], 108%; in assay [20], 113%; in assay [18], 90.8%. Besides, the growth in assay [19] is 87.3%.

`Cc1c(Cl)cccc1NC(=O)c1sc2nc3c(cc2c1N)CN(Cc1ccccc1)CC3`: the growth in [1] is 33.6%; in assay [2], 8.14% (active); in assay [3], 41.9%; in assay [4] it was 38.4%; in assay [5], 31.9%; in assay [6], 43.1%. Also, the growth in assay [7] was 49.1%; in [8], 40.2%; in [9], 40.4%; in assay [10], 71.1%; in [11] it was 31.4%; in assay [12], 55.5%. The growth in assay [13] is 59.2%; in [14], 58%; in assay [15], 75%; in [16] it was 56.4%; in assay [20] it was 14.5%; in [18], 22.9%. In addition, the growth in assay [19] is 16.9%.
